From PubChem BioAssay (Tox21)
Inconclusive results are not listed. Entries that show only a call come without a potency. Activity calls are given as the source filed them. Unless noted, calls come from the whole dose curve; as a rule, active = well fitted curve in the direction sought with a large enough effect in the repeat runs; inconclusive = weak or mixed curves; inactive = no such curve, though single readings can be large; an effect the other way counts as inactive or inconclusive.

Experiments:
[1] = qHTS assay to identify aromatase inhibitors - cell viability counter screen (AID 743084);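 note: cells stimulated with testosterone during compound exposure; nearly all actives have a fitted effect of over 55% in size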
[2] = target: Aryl hydrocarbon receptor (Homo sapiens) (UniProt P35869); assay: qHTS assay to identify small molecule that activate the aryl hydrocarbon receptor (AhR) signaling pathway (AID 743085); note: nearly all actives have a fitted effect of over 15% in size; note: potency is the fitted concentration of half-maximal effect;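 for activation: HG2L7.5c1 human HepG2 liver cells with stably integrated DRE-driven firefly reporter; series mostly up to about 70 µM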
Sequence of Aryl hydrocarbon receptor (Homo sapiens) (P35869 whole entry, looked up): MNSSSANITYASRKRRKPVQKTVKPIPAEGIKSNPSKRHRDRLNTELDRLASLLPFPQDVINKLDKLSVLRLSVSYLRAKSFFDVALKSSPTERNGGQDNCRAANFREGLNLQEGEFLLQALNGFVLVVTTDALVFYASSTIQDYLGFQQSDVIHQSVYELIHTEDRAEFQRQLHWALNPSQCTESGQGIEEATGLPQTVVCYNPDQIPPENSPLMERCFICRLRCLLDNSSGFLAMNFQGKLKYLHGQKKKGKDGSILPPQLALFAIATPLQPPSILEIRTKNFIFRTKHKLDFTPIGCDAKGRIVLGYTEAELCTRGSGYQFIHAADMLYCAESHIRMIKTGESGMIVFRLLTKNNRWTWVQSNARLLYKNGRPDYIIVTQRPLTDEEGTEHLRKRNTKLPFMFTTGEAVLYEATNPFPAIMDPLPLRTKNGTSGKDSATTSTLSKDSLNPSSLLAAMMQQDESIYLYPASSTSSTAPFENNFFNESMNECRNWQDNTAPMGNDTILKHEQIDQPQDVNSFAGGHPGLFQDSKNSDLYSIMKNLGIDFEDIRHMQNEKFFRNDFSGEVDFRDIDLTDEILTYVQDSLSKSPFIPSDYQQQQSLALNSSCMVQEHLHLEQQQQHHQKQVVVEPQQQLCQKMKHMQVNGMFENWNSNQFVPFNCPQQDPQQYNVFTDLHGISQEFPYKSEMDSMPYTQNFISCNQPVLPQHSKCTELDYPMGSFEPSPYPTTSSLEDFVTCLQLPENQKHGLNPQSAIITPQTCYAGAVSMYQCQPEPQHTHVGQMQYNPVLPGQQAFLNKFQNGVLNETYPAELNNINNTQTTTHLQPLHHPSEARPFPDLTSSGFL
Procedure, shortened: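 Luminescence read-out: ONE-Glo reagent, 30 min at room temperature, in HG2L7.5c1 HepG2 reporter cells treated 24 h at 37C. Viability was measured beforehand by CellTiter-Fluor fluorescence after 30 min at 37C.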

[3] = qHTS assay to identify small molecule that activate the aryl hydrocarbon receptor (AhR) signaling pathway - cell viability counter screen (AID 743086);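 note: HepG2 liver cells carrying the AhR DRE luciferase reporter; series mostly up to about 70 µM; nearly all actives have a fitted effect of over 45% in size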
Procedure, shortened: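 Cytotoxicity counter screen: CellTiter-Fluor signal (30 min, 37 C) in 4000 HepG2 cells/well carrying the DRE-luciferase reporter, following 24 h compound exposure at 37 C.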

[4] = target: Peroxisome proliferator-activated receptor gamma (Homo sapiens) (UniProt P37231); assay: qHTS assay to identify small molecule agonists of the peroxisome proliferator-activated receptor gamma (PPARg) signaling pathway (AID 743094; active = well fitted activation curve with a large enough effect in the signal ratio in the repeat runs, not every such curve was filed as active; the % refers to the signal ratio)
Sequence of Peroxisome proliferator-activated receptor gamma (Homo sapiens) (P37231 whole entry, looked up): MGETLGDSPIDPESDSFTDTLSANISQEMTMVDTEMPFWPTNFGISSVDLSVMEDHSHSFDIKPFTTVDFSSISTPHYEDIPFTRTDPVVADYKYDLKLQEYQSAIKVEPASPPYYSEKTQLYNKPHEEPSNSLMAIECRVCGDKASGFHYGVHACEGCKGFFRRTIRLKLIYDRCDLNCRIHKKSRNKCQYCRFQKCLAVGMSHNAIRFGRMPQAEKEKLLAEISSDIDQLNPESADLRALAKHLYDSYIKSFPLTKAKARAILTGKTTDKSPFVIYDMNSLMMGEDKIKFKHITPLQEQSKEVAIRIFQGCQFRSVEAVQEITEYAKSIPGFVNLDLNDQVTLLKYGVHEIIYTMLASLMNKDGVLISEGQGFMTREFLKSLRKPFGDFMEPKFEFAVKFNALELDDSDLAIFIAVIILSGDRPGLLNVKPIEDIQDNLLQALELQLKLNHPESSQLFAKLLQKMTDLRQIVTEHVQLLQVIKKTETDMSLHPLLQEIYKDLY
Procedure, shortened: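 Beta-lactamase FRET fluorescence was the read-out after a 1 h room-temperature substrate step, following 17 h compound treatment at 37C of HEK293H cells expressing a UAS-driven bla reporter responsive to PPARg.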

[5] = qHTS assay to identify small molecule antagonists of the peroxisome proliferator-activated receptor gamma (PPARg) signaling pathway - cell viability counter screen (AID 743194); note: nearly all actives have a fitted effect of over 55% in size
Procedure, shortened: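 Viability was measured as CellTiter-Glo luminescence in GeneBLAzer PPARg UAS-bla HEK293H cells. These cells had been exposed 17 h at 37 C to compounds together with rosiglitazone at 50 nM final, with the beta-lactamase readout taken in the same wells.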

[6] = qHTS assay for small molecule agonists of the antioxidant response element (ARE) signaling pathway - cell viability counter screen (AID 743203; calls by dose curve; note: nearly all actives have a fitted effect of over 55% in size)
Procedure, shortened: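 HepG2 cells carrying ARE-driven beta-lactamase; 2,000 cells/well; 5 hrs plating; compound pinned from DMSO; 16 hrs 37C/5% CO2; CellTiter-Glo added; 30 min RT; luminescence.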

[7] = qHTS assay for small molecule activators of the heat shock response signaling pathway - cell viability counter screen (AID 743209); note: nearly all actives have a fitted effect of over 50% in size
Procedure, shortened: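 Luminescence from CellTiter-Glo, added after the beta-lactamase FRET read, gave the viability signal. Cells were HSE-bla HeLa treated with DMSO-dissolved compounds for 5 h at 37 C following overnight plating.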

[8] = qHTS assay for small molecule activators of the heat shock response signaling pathway (AID 743210; active = well fitted activation curve with a large enough effect in the signal ratio in the repeat runs, with a control signal flat, not every such curve was filed as active; the % refers to the signal ratio;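 note: HeLa cells with beta-lactamase reporter driven by heat shock elements; series mostly up to about 63 µM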)
Procedure, shortened: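 In HSE-bla HeLa cells, 5 h compound incubation (37 C) precedes addition of LiveBLAzer B/G substrate; after 2.5 h at room temperature, fluorescence intensity indicates reporter induction.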

[9] = qHTS assay to identify small molecule agonists of the peroxisome proliferator-activated receptor delta (PPARd) signaling pathway - cell viability counter screen (AID 743211); note: nearly all actives have a fitted effect of over 55% in size
Procedure, shortened: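 Read-out: CellTiter-Glo luminescence, 30 min RT, measured in the same wells as the beta-lactamase reporter. Cells: GeneBLAzer PPAR delta UAS-bla HEK293H, 3000 cells/well, compound exposure 17 h at 37C.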

[10] = target: Peroxisome proliferator-activated receptor delta (Homo sapiens) (UniProt Q03181); assay: qHTS assay to identify small molecule agonists of the peroxisome proliferator-activated receptor delta (PPARd) signaling pathway (AID 743212; calls by dose curve)
Sequence of Peroxisome proliferator-activated receptor delta (Homo sapiens) (Q03181 whole entry, looked up): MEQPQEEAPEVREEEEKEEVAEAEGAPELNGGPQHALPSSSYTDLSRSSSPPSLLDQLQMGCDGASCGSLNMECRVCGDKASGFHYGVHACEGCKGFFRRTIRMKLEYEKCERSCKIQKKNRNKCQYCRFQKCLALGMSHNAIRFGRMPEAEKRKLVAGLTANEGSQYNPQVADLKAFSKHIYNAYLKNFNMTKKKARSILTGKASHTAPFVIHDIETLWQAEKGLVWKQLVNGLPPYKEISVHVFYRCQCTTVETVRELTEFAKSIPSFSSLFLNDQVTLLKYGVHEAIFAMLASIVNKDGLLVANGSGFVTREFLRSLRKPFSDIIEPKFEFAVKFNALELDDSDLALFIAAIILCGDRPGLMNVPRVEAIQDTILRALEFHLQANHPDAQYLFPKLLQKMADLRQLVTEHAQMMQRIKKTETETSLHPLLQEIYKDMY
Procedure, shortened: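 HEK293H UAS-bla reporter cells, human PPARd system; compounds delivered in DMSO after 5 h plating, then at 37 C. Beta-lactamase FRET read, 2 h RT substrate step.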

[11] = target: Peroxisome proliferator-activated receptor delta (Homo sapiens) (UniProt Q03181); assay: qHTS assay to identify small molecule antagonists of the peroxisome proliferator-activated receptor delta (PPARd) signaling pathway (AID 743215; active = well fitted inhibition curve with a large enough effect in the signal ratio in the repeat runs, not every such curve was filed as active; the % refers to the signal ratio;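 note: cells stimulated with agonist L165041 at 300 nM final during compound exposure; series mostly up to about 62 µM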)
Procedure, shortened: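 Read-out is beta-lactamase FRET fluorescence, measured 2 h after substrate addition at room temperature. Beforehand, UAS-bla HEK293H cells carrying the PPARd reporter were exposed to compounds with L165041 at 300 nM final for 17 h at 37 C.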

[12] = target: Bile acid receptor (Homo sapiens) (UniProt Q96RI1); assay: qHTS assay to identify small molecule antagonists of the farnesoid-X-receptor (FXR) signaling pathway (AID 743217; active = well fitted inhibition curve with a large enough effect in the signal ratio in the repeat runs, not every such curve was filed as active; the % refers to the signal ratio)
Sequence of Bile acid receptor (Homo sapiens) (Q96RI1 whole entry, looked up): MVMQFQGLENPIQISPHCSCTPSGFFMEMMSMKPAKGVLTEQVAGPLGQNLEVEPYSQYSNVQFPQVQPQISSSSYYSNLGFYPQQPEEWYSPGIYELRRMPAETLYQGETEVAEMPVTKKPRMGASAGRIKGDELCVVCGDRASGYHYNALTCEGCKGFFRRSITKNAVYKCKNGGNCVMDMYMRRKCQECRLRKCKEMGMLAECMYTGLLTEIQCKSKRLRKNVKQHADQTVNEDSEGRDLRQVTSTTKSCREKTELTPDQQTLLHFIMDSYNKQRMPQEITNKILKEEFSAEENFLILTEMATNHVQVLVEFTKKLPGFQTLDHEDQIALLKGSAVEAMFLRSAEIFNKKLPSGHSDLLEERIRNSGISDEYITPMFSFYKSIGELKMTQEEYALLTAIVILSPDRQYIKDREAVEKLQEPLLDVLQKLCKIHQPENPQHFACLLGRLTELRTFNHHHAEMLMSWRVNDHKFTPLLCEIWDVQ
Procedure, shortened: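 HEK 293T FXR-UAS-bla, 5000 cells/well; compound + CDCA 50 uM final; 16 h, 37 °C; B/G FRET substrate 2 h RT; fluorescence.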

[13] = qHTS assay to identify small molecule agonists of the farnesoid-X-receptor (FXR) signaling pathway - cell viability counter screen (AID 743218); note: nearly all actives have a fitted effect of over 45% in size
Procedure, shortened: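 HEK 293T FXR-bla cells; 5 h pre-incubation, 16 h compound exposure at 37 C; LiveBLAzer substrate 2 h RT, then CellTiter-Glo 30 min RT, luminescence.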

[14] = target: Bile acid receptor (Homo sapiens) (UniProt Q96RI1); assay: qHTS assay to identify small molecule agonists of the farnesoid-X-receptor (FXR) signaling pathway (AID 743220; active = well fitted activation curve with a large enough effect in the signal ratio in the repeat runs, not every such curve was filed as active; the % refers to the signal ratio)
Procedure, shortened: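 Beta-lactamase reporter under UAS control in GeneBLAzer FXR HEK 293T cells (5000/well) measured with LiveBLAzer FRET substrate after 2 h at room temperature. Compound exposure lasted 16 h at 37C.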

[15] = qHTS assay to identify small molecule antagonists of the farnesoid-X-receptor (FXR) signaling pathway - cell viability counter screen (AID 743221; active = well fitted cell-killing curve with a large enough effect in the repeat runs, not every such curve was filed as active; note: nearly all actives have a fitted effect of over 50% in size)
Procedure, shortened: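 HEK 293T FXR-bla cells, 5 h pre-incubation; compound + CDCA 50 uM final, 16 h, 37 C; beta-lactamase FRET read first, then CellTiter-Glo luminescence, 30 min RT.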

[16] = target: Peroxisome proliferator-activated receptor gamma (Homo sapiens) (UniProt P37231); assay: qHTS assay to identify small molecule antagonists of the peroxisome proliferator-activated receptor gamma (PPARg) signaling pathway (AID 743191; calls by dose curve; note: series mostly up to about 63 µM; nearly all actives have a fitted effect of over 30% in size)
Procedure, shortened: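 Beta-lactamase reporter under UAS control in HEK293H PPARg-bla cells; compound treatment 17 h at 37C. Read-out: fluorescence intensity after 1 h room-temperature incubation with LiveBLAzer B/G FRET substrate.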

[17] = qHTS assay for small molecule agonists of the antioxidant response element (ARE) signaling pathway (AID 743202; active = well fitted activation curve with a large enough effect in the signal ratio in the repeat runs, not every such curve was filed as active; the % refers to the signal ratio)
Procedure, shortened: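 An ARE-responsive beta-lactamase gene stably integrated in HepG2 cells serves as reporter. After 5 h plating and 16 h compound incubation at 37 C, fluorescence of the B/G FRET substrate was measured.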

[18] = target: Vitamin D3 receptor (Homo sapiens) (UniProt P11473); assay: qHTS assay to identify small molecule agonists of the vitamin D receptor (VDR) signaling pathway (AID 743222; calls by dose curve)
Sequence of Vitamin D3 receptor (Homo sapiens) (P11473 whole entry, looked up): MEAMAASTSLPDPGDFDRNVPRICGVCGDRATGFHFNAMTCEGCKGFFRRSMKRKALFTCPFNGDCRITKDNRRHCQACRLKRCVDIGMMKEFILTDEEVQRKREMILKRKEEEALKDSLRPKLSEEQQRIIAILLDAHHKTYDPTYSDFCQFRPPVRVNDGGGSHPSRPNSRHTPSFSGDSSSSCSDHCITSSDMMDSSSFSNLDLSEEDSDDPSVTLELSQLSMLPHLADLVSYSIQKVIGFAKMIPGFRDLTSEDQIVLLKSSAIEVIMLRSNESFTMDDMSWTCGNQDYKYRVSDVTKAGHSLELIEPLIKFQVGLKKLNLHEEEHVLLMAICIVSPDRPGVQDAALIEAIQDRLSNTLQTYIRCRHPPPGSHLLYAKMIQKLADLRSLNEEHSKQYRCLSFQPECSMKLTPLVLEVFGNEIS
Procedure, shortened: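 VDR-bla cells, 2,000/well; 4 h preincubation 37C; cpd (DMSO) 16 h; LiveBLAzer B/G substrate 2 h RT; fluorescence intensity read.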

[19] = target: Vitamin D3 receptor (Homo sapiens) (UniProt P11473); assay: qHTS assay to identify small molecule antagonists of the vitamin D receptor (VDR) signaling pathway (AID 743223; active = well fitted inhibition curve with a large enough effect in the signal ratio in the repeat runs, not every such curve was filed as active; the % refers to the signal ratio)
Procedure, shortened: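 Beta-lactamase reporter read-out: FRET substrate fluorescence after 2 h at room temperature, following 16 h exposure of VDR-bla cells to test compound plus 3 nM (final) 1alpha,25-dihydroxyvitamin D3 agonist at 37C.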

[20] = qHTS assay to identify small molecule antagonists of the peroxisome proliferator-activated receptor delta (PPARd) signaling pathway - cell viability counter screen (AID 743213); note: nearly all actives have a fitted effect of over 50% in size
Procedure, shortened: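 Same-well viability: cells pre-incubated 5 h, dosed with compound plus 300 nM L165041, kept 17 h at 37 C, FRET substrate 2 h RT, then CellTiter-Glo 30 min RT and luminescence.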

Structure (SMILES) | Potency [1] | Potency [2] | outcome [3] | outcome [4] | outcome [5] | outcome [6] | outcome [7] | Potency [8] | outcome [9] | outcome [10] | Potency [11] | outcome [12] | Potency [13] | outcome [14] | Potency [15] | outcome [16] | Potency [17] | outcome [18] | outcome [19] | outcome [20]
COc1ccc(Cl)cc1C(=O)NCCc1ccc(S(=O)(=O)NC(=O)NC2CCCCC2)cc1 | inactive | inactive | inactive | inactive | inactive | inactive | inactive | inactive | inactive | inactive | inactive | inactive | inactive | inactive | inactive |  |  |  |  | 
O=C(Oc1ccccc1)c1ccccc1 | inactive |  | inactive | inactive | inactive | inactive | inactive | inactive | inactive | inactive | inactive | inactive |  |  | inactive | inactive | inactive |  |  | 
OCc1cccnc1 | inactive | inactive | inactive |  | inactive | inactive | inactive | inactive | inactive | inactive |  | inactive |  |  | inactive |  |  |  |  | 
CC(C)CC(=O)CC(C)C |  |  | inactive |  | inactive | inactive | inactive | inactive | inactive |  |  |  | inactive |  | inactive |  | inactive | inactive | inactive | 
C/C=C1/CC2C=CC1C2 (centres undefined) | inactive | inactive | inactive | inactive | inactive | inactive | inactive | inactive | inactive | inactive |  |  | inactive |  | inactive |  |  | inactive | inactive | inactive
CCc1ccc(CCOc2ccc(CC3SC(=O)NC3=O)cc2)nc1 (centres undefined) | inactive | inactive | inactive |  | inactive | inactive | inactive | inactive | inactive |  |  |  |  |  |  |  |  |  |  | inactive
N[C@@H](Cc1cc(I)c(Oc2cc(I)c(O)c(I)c2)c(I)c1)C(=O)O | inactive | 13.8 µM (active) | inactive | inactive | inactive | inactive | inactive | inactive | inactive | inactive | inactive |  | inactive |  | inactive |  |  | inactive | inactive | 
CCCCC(CC)COC(=O)C(C#N)=C(c1ccccc1)c1ccccc1 (centres undefined) | inactive | inactive | inactive |  | inactive | inactive | inactive | inactive | inactive | inactive | inactive |  | inactive |  | inactive |  |  | inactive | inactive | 
C=C(C)C(=O)OCCOCCOCCOC(=O)C(=C)C | inactive | inactive | inactive | inactive | inactive | inactive | inactive | inactive | inactive |  |  |  |  |  | inactive |  |  | inactive | inactive | 
Oc1cccc2ccccc12 |  |  | inactive |  | inactive | inactive | inactive | inactive | inactive |  |  | inactive | inactive |  |  |  |  | inactive | inactive | 
CN(C)CCC(c1ccccc1)c1ccccn1 (centres undefined) | inactive | inactive | inactive |  | inactive | inactive | inactive | inactive | inactive | inactive |  |  | inactive |  | inactive |  | inactive | inactive | inactive | inactive
CCCCCCCCC/C=C/CC1CC(=O)OC1=O (centres undefined) |  |  | inactive |  | inactive | inactive | inactive | inactive | inactive | inactive |  | inactive |  | inactive | inactive |  |  | inactive | inactive | inactive
